From the supplement of paper PMC10646978
± gives the standard deviation.

Key:
Details in all cases: modulator concentration 10 µM
[1] = test system: RAW-Dual (murine macrophage reporter line); test: NF-kB reporter (SEAP) activity fold change vs agonist alone; higher = enhanced NF-kB activity
In short: (§1)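 Overnight stimulation with a PRR agonist followed pre-incubation for 1 hour at 37 °C with compound at 10 μM final. This was done in RAW-Dual murine macrophage reporter cells seeded at 50 000 per well in 384-well plates. NF-κB (SEAP, QUANTI-Blue absorbance at 620 nm) and IRF (Lucia luciferase, QUANTI-Luc luminescence) were read from the supernatant. Each reporter's fold change relative to the mean agonist-only control on the same plate was averaged over replicate plates.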

[2] = test system: RAW-Dual (murine macrophage reporter line); test: IRF reporter (Lucia luciferase) activity fold change vs agonist alone; higher = enhanced IRF activity
In short: as §1

[3] = test system: RAW-Dual (murine macrophage reporter line); test: viability score (confluency relative to resting cells, overnight) (fraction); higher = more viable, active = viable (0.7 or more)
In short: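 RAW-Dual macrophages in 384-well plates were exposed overnight to compound at 10 μM final. Confluency was imaged with IncuCyte, and two confluency masks were generated with IncuCyte software over all imaged wells. The viability score is confluency expressed relative to resting cells. Compounds were called viable if both masks exceeded 70% of resting cells.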

[4] = agonist: CpG ODN 1826 0.5 ug/mL

SMILES | NF-kB reporter [1, 4] | NF-kB reporter ([1]; agonist: LPS 0.1 ug/mL) | NF-kB reporter ([1]; agonist: MPLA […]) | IRF reporter ([2]; agonist: 3'3'-cGAMP 10 ug/mL) | IRF reporter ([2]; agonist: LPS 0.1 ug/mL) | IRF reporter ([2]; agonist: MPLA […]) | viability score [3]
COC(=O)c1ccc(N2C(=O)c3ccc(Oc4cccc([N+](=O)[O-])c4)cc3C2=O)cc1 | 0.969 ± 0.085 | 0.923 ± 0.079 | 1.06 ± 0.11 | 0.994 ± 0.031 | 1.33 ± 0.17 | 1.71 ± 0.19 | 1.02 (active)
O=C(NCC#CCOc1cccc(C(F)(F)F)c1)Nc1c(F)cccc1F | 0.921 ± 0.077 | 1.13 ± 0.12 | 0.922 ± 0.045 | 0.994 ± 0.051 | 1.07 ± 0.17 | 1.15 ± 0.39 | 1.01 (active)
c1ccc(CSc2nnc(-c3ccncc3)[nH]2)cc1 | 1.08 ± 0.085 | 0.945 ± 0.097 | 1.04 ± 0.028 | 0.582 ± 0.033 | 0.888 ± 0.043 | 0.872 ± 0.09 | 0.996 (active)
Oc1ccc(N=Cc2ccccc2F)cc1 | 0.861 ± 0.099 | 0.887 ± 0.079 | 1.1 ± 0.064 | 0.304 ± 0.012 | 0.686 ± 0.028 | 1.36 ± 0.14 | 0.879 (active)
CC(=O)c1cc(Cl)ccc1OC(=O)c1ccccc1Cl | 0.767 ± 0.07 | 0.803 ± 0.051 | 0.757 ± 0.062 | 0.543 ± 0.025 | 1.63 ± 0.12 | 1.8 ± 0.24 | 0.987 (active)
CSCCC(NC(=O)C(=Cc1ccccc1)NC(=O)c1ccco1)C(=O)O (configuration not stated) | 0.764 ± 0.066 | 0.842 ± 0.054 | 0.936 ± 0.081 | 1.05 ± 0.05 | 1.33 ± 0.081 | 1.49 ± 0.14 | 1 (active)
N#CCCN(C1CCCCC1)S(=O)(=O)c1cccc2nsnc12 | 1.05 ± 0.083 | 0.826 ± 0.051 | 1.73 ± 0.58 | 0.867 ± 0.048 | 1.33 ± 0.077 | 1.28 ± 0.15 | 1.01 (active)
COc1cc(O)c(C(=O)Nc2nc(C(=O)NCCN(C(C)C)C(C)C)cs2)cc1OC.Cl.O.O.O | 1.01 ± 0.098 | 0.966 ± 0.13 | 0.968 ± 0.022 | 0.96 ± 0.064 | 1 ± 0.11 | 1.05 ± 0.18 | 0.997 (active)
Nc1nc(N)nc(-c2cc(Cl)ccc2Cl)n1 | 0.906 ± 0.22 | 1 ± 0.052 | 1.05 ± 0.093 | 0.946 ± 0.052 | 1.18 ± 0.32 | 1.08 ± 0.17 | 0.986 (active)
COc1ccc(CNCc2ccc3ccccc3c2)c(OC)c1 | 0.163 ± 0.026 | 1.08 ± 0.09 | 1.79 ± 0.56 | 0.644 ± 0.046 | 1.74 ± 0.38 | 2.05 ± 0.59 | 0.688 (inactive)
Cc1ccc(-n2c(C)cc(C=NNC(=O)CN3CCOCC3)c2C)c(C)c1 | 0.928 ± 0.084 | 1.11 ± 0.1 | 1.09 ± 0.097 | 0.822 ± 0.024 | 1.09 ± 0.19 | 1.07 ± 0.082 | 1 (active)
COC(=O)C1=CN(CC2CCCO2)C=C(C(=O)OC)C1c1cccc(Cl)c1 (configuration not stated) | 0.59 ± 0.053 | 0.736 ± 0.065 | 0.83 ± 0.072 | 0.82 ± 0.037 | 1.17 ± 0.069 | 1.1 ± 0.093 | 0.994 (active)
CC(=O)Oc1c(C)cc2sc3ccccc3c(=O)c2c1C | 1.06 ± 0.18 | 0.87 ± 0.077 | 0.927 ± 0.095 | 0.846 ± 0.032 | 1.25 ± 0.12 | 1.2 ± 0.12 | 0.998 (active)
COC(C)(CNC(=O)c1cc2ccccc2[nH]1)c1ccccc1F (configuration not stated) | 0.825 ± 0.035 | 0.96 ± 0.081 | 1.06 ± 0.057 | 0.944 ± 0.063 | 1.01 ± 0.17 | 1.11 ± 0.22 | 0.94 (active)
O=C(O)c1ccccc1N(Cc1ccccc1)S(=O)(=O)c1ccccc1 | 1.14 ± 0.13 | 1 ± 0.15 | 1.08 ± 0.061 | 0.965 ± 0.1 | 1.06 ± 0.072 | 0.938 ± 0.14 | 0.984 (active)
CO[C@@]1(NC(=O)CSCC#N)C(=O)N2C(C(=O)[O-])=C(CSc3nnnn3C)CS[C@@H]21 [Prestw-700] | 0.993 ± 0.095 | 1.02 ± 0.088 | 0.927 ± 0.063 | 1 ± 0.033 | 1.47 ± 0.13 | 1.24 ± 0.12 | 0.997 (active)
S=C(NC12CC3CC(CC(C3)C1)C2)N1CCOCC1 | 1.14 ± 0.11 | 1.06 ± 0.074 | 1.07 ± 0.039 | 1.01 ± 0.13 | 1.07 ± 0.1 | 1.15 ± 0.12 | 1 (active)
Cc1ccc(-c2nn(-c3ccccc3)cc2C=C(C#N)C(N)=O)o1 | 1.04 ± 0.26 | 0.991 ± 0.081 | 1 ± 0.081 | 1.01 ± 0.041 | 1.22 ± 0.2 | 1.12 ± 0.11 | 0.966 (active)
Cl.O=C(O)/C=C/c1ccc(Cn2ccnc2)cc1 | 1.43 ± 0.19 | 1.32 ± 0.25 | 0.979 ± 0.069 | 0.909 ± 0.028 | 1.34 ± 0.23 | 0.87 ± 0.096 | 0.988 (active)
COc1cc2ncnc(Nc3ccc(F)c(Cl)c3)c2cc1NC(=O)/C=C/CN1CCCCC1 | 0.666 ± 0.32 | 0.936 ± 0.083 | 0.989 ± 0.081 | 0.486 ± 0.026 | 0.958 ± 0.2 | 0.861 ± 0.22 | 0.988 (active)
NC(N)=NN=Cc1ccc(OS(=O)(=O)c2ccccc2)cc1 | 0.0965 ± 0.0075 | 0.954 ± 0.048 | 1.18 ± 0.14 | 0.929 ± 0.044 | 0.93 ± 0.058 | 1.04 ± 0.13 | 0.433 (inactive)
COC1CC2CCC(C1)N2S(=O)(=O)c1ccc(Br)cc1 (configuration not stated) | 0.93 ± 0.089 | 1.05 ± 0.1 | 0.909 ± 0.04 | 1.01 ± 0.11 | 1.22 ± 0.16 | 1.15 ± 0.24 | 1.01 (active)
O=C(Oc1ccc(Cl)c2cccnc12)c1cccc(Cl)c1 | 0.981 ± 0.16 | 1.05 ± 0.093 | 0.926 ± 0.11 | 0.994 ± 0.032 | 1.41 ± 0.21 | 1.45 ± 0.15 | 1 (active)
Cl.Cl.OCCOCCN1CCN(C(c2ccccc2)c2ccc(Cl)cc2)CC1 (configuration not stated) | 1.21 ± 0.051 | 1.51 ± 0.12 | 2.68 ± 0.22 | 0.726 ± 0.034 | 1.27 ± 0.25 | 1.45 ± 0.37 | 0.965 (active)
CCC(=O)Nc1ccc(NC(=O)c2ccccc2OC)cc1 | 0.932 ± 0.086 | 1.04 ± 0.083 | 0.997 ± 0.064 | 1 ± 0.042 | 1.25 ± 0.087 | 0.969 ± 0.076 | 1.01 (active)
CC(C)c1noc(CN2CCC(n3nc(C(F)(F)F)n(C)c3=O)CC2)n1 | 0.975 ± 0.13 | 1.11 ± 0.091 | 0.939 ± 0.069 | 0.993 ± 0.05 | 1.08 ± 0.12 | 1.15 ± 0.13 | 1 (active)
